Screening results (PubChem BioAssay)
CYP2C19 act = cytochrome P450 2C19 (human) activation; P33261; recombinant CYP2C19, luciferin-H EGE luminescence; active compounds read high; 0 = fully inhibited enzyme, 1 = untreated enzyme; activation factor at 5 µM; 96,000 tested, under 10 active; AID 1025;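 active means activation factor of at least 2 at 5 µM in the primary screen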;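 further: 0 = wells with 2.5 mM tranylcypromine and 1 = vehicle-only wells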
CYP2C19 inhib = inhibitors of human CYP2C19; P33261; CYP2C19 Supersomes, luciferin-H EGE luminescence, 30 min; inhibition, % at 5 µM; 96,000 tested, 21% active;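 active means CYP2C19 inhibition above a set limit at 5 µM in the primary screen, cut at about 50% in these data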;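 further: plate controls were negative control wells for no effect and 2.5 mM tranylcypromine positive control for full effect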
PTK2B oligo ant = antagonists of human Pyk2 oligomerization. AID 1347419. z-score (the deposit names both 25 µM and 10 µM). Q293 cells, Pyk2 FERM NanoBiT luminescence; active compounds read low. 99,000 tested, 0.83% active. Q14289;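 active means Z-score of -3 or lower, scaled per plate to the spread of control and sample wells; inactive means z-score above -3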;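 further: negative z-score means lost luminescence so less FERM oligomerization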
CYP2C9 inhib = blocks human cytochrome P450 2C9. P11712. 96,000 tested, 20% active. inhibition, % at 5 µM. CYP2C9 Supersomes, luciferin-H conversion, luminescence;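 active means blocking of liver enzyme CYP2C9 beyond about 50% at 5 µM, limit read from the data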
Cav32 inh = blocks human Cav3.2 T-type calcium channel | O95180 | Cav3.2-expressing cells, Fluo-4 calcium fluorescence FDSS; active compounds read low | B-score at 10 µM | 100,000 tested, 4% active;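 active means single-dose well whose peak fluorescence ratio is a statistical outlier from its plate by either plate-standardised score or position-corrected B-score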
CYP2C9 act = increases human cytochrome P450 2C9 activity; recombinant CYP2C9, luciferin-H conversion, luminescence; active compounds read high; factor 1 = untreated enzyme, 0 = blocked; P11712; activation factor at 5 µM; AID 1024; 96,000 tested, 1.4% active;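 active means activation factor of 2 or more for CYP2C9 at a 5 µM dose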;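 further: 0 = sulfaphenazole-blocked wells and 1 = vehicle-only wells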
Active calls of the source: *. Compounds with a hit are over-represented: about 27% of the library has one in this group of screens.

Results for Cc1nc(SCC(=O)NCc2ccccc2)c2oc3ccccc3c2n1 ?
CYP2C19 act: 0.7; CYP2C19 inhib: 30; PTK2B oligo ant: -1.3; CYP2C9 inhib: 79*; Cav32 inh: -0.37; CYP2C9 act: 0.2

Results for CCOCc1cc(C)[nH]c(=O)c1C#N ?
CYP2C19 act: 1; CYP2C19 inhib: 5; PTK2B oligo ant: 1.9; CYP2C9 inhib: 4; CYP2C9 act: 1

Results for COC(=O)NCc1cccc(CNC(=O)OC)c1 ?
CYP2C19 act: 1; CYP2C19 inhib: 5; PTK2B oligo ant: 1; CYP2C9 inhib: 3; Cav32 inh: 1.1; CYP2C9 act: 1

Results for CCCn1nnnc1-c1cc(Cl)cc(Cl)c1 ?
CYP2C19 act: 0.8; CYP2C19 inhib: 15; PTK2B oligo ant: 0.57; CYP2C9 inhib: -6; Cav32 inh: 0.29; CYP2C9 act: 1.1

What do the screens show for `CC1CCC2(CC1)NC(=O)N(CC(=O)NC(=O)NC1CCCC1)C2=O` (stereo not drawn)?
CYP2C19 act: 0.9; CYP2C19 inhib: 8; PTK2B oligo ant: 1.4; CYP2C9 inhib: 35; Cav32 inh: 0.024; CYP2C9 act: 0.7

How did O=C(CCn1c(=O)[nH]c2ccsc2c1=O)Nc1ccc(F)c(F)c1 do in these assays?
CYP2C19 act: 0.6; CYP2C19 inhib: 38; PTK2B oligo ant: 0.32; CYP2C9 inhib: 55*; Cav32 inh: 0.34; CYP2C9 act: 0.4

Results for CN1CC(=O)N2[C@H](c3ccc4c(c3)OCO4)c3[nH]c4ccccc4c3C[C@@H]2C1=O ?
Cav32 inh: 0.4

What do the screens show for `CCCCCn1c(=O)[nH]c2cc(C(=O)NCc3ccco3)ccc2c1=O`?
CYP2C19 act: 0.8; CYP2C19 inhib: 22; PTK2B oligo ant: -0.9; CYP2C9 inhib: 34; Cav32 inh: -0.13; CYP2C9 act: 0.7

Results for COC(=O)C1CCN(c2cc(=O)n(-c3ccc(OC)cc3)c(=O)[nH]2)CC1 ?
CYP2C19 act: 1.2; CYP2C19 inhib: -23; CYP2C9 inhib: -26; Cav32 inh: -0.5; CYP2C9 act: 1.3

How did CN(c1ccccc1)S(=O)(=O)c1ccc(NC(=S)NC(=O)c2ccccc2)cc1 do in these assays?
CYP2C19 act: 0.7; CYP2C19 inhib: 29; PTK2B oligo ant: 0.57; CYP2C9 inhib: 70*; Cav32 inh: -1.8; CYP2C9 act: 0.3

What do the screens show for `Fc1cccc(-c2cc3nc4c(c(N5CCOCC5)n3n2)CCCC4)c1`?
CYP2C19 act: 0.4; CYP2C19 inhib: 63*; PTK2B oligo ant: -3.2*; CYP2C9 inhib: 94*; Cav32 inh: 0.19; CYP2C9 act: 0.1

How did O=S(=O)(NCCSc1nnc(-c2ccco2)n1-c1ccccc1)c1ccccc1 do in these assays?
CYP2C19 act: 0.2; CYP2C19 inhib: 76*; PTK2B oligo ant: -1.4; CYP2C9 inhib: 83*; Cav32 inh: -0.11; CYP2C9 act: 0.2

How did O=C(Nc1ccccc1Cl)N1CCN(c2ccc3nnc(-c4ccccc4)n3n2)CC1 do in these assays?
CYP2C19 act: 0.3; CYP2C19 inhib: 69*; CYP2C9 inhib: 89*; Cav32 inh: 2.7; CYP2C9 act: 0.1

What do the screens show for `CCOc1ccc(Nc2oc(-c3ccc(Cl)cc3)nc2C#N)cc1`?
CYP2C19 act: 0.7; CYP2C19 inhib: 34; PTK2B oligo ant: -0.23; CYP2C9 inhib: 38; Cav32 inh: 0.052; CYP2C9 act: 0.6

What do the screens show for `COc1ccc(OC)c(-c2nc3c(C)n[nH]c(=O)c3[nH]2)c1`?
CYP2C19 act: 1; CYP2C19 inhib: 4; PTK2B oligo ant: -0.88; CYP2C9 inhib: 10; Cav32 inh: -0.35; CYP2C9 act: 0.9

Results for NC(=O)CSc1nnc(-c2ccc(S(=O)(=O)N3CCOCC3)cc2)n1CC1CCCO1 (stereo not drawn) ?
CYP2C19 act: 1; CYP2C19 inhib: 0; PTK2B oligo ant: 0.01; CYP2C9 inhib: 5; Cav32 inh: 0.21; CYP2C9 act: 1

How did O=C(Nc1ccc(Cl)c([N+](=O)[O-])c1)c1cnccn1 do in these assays?
PTK2B oligo ant: 4.7

How did O=C(NCc1cccnc1)NC(C(F)(F)F)C(F)(F)F do in these assays?
CYP2C19 act: 0.3; CYP2C19 inhib: 66*; PTK2B oligo ant: 0.23; CYP2C9 inhib: 37; Cav32 inh: 0.5; CYP2C9 act: 0.6

How did CCN(CC)C(=O)C1CC(c2ccc(OC)cc2)=NO1 (stereo not drawn) do in these assays?
CYP2C19 act: 0.9; CYP2C19 inhib: 9; PTK2B oligo ant: 0.53; CYP2C9 inhib: 5; Cav32 inh: -4.3*; CYP2C9 act: 1

What do the screens show for `N#CC1=C(S)N=C(N)C(c2nc(-c3ccccc3)cs2)C12CCCCC2` (stereo not drawn)?
CYP2C19 act: 0.4; CYP2C19 inhib: 60*; PTK2B oligo ant: -0.82; CYP2C9 inhib: 67*; CYP2C9 act: 0.3

Results for O=C(NCc1ccco1)c1ccccc1NS(=O)(=O)c1cccs1 ?
CYP2C19 act: 0.2; CYP2C19 inhib: 81*; PTK2B oligo ant: -1.9; CYP2C9 inhib: 72*; Cav32 inh: 0.18; CYP2C9 act: 0.3

Results for Cc1cc(C(=O)COC(=O)c2ccc3c(c2)OCO3)c(C)n1Cc1cccs1 ?
CYP2C19 act: 0.5; CYP2C19 inhib: 48; PTK2B oligo ant: 0.54; CYP2C9 inhib: 19; Cav32 inh: -0.65; CYP2C9 act: 0.8

Results for CCOc1ccccc1NC(=O)CCN1CCN(S(=O)(=O)c2ccc(Br)cc2)CC1 ?
CYP2C19 act: 0.4; CYP2C19 inhib: 63*; PTK2B oligo ant: -0.15; CYP2C9 inhib: 36; CYP2C9 act: 0.6

How did CCOC(=O)C1CCCCN1Cc1ccc(C(F)(F)F)cc1 (stereo not drawn) do in these assays?
CYP2C19 act: 0; CYP2C19 inhib: 97*; PTK2B oligo ant: 1.5; CYP2C9 inhib: 62*; Cav32 inh: -0.74; CYP2C9 act: 0.4

What do the screens show for `FC(F)(F)C(Oc1nc(NC2CCCCC2)nc(N2CCOCC2)n1)C(F)(F)F`?
CYP2C19 act: 0.8; CYP2C19 inhib: 16; PTK2B oligo ant: 0.14; CYP2C9 inhib: 27; Cav32 inh: -4.9*; CYP2C9 act: 0.7

How did CCCCOc1ccc(N2C(=O)CC(N(O)c3ccccc3)C2=O)cc1 (stereo not drawn) do in these assays?
CYP2C19 act: 1.1; CYP2C19 inhib: -12; PTK2B oligo ant: 0.38; CYP2C9 inhib: -5; Cav32 inh: -0.6; CYP2C9 act: 1.1

How did COC(=O)C1=C(C(=O)OC)[C@@H]2N(Cc3ccccc3)c3ccccc3[C@@]23C[C@@H](C(=O)OC)N(C(=O)c2cc(C)oc2C)C3=N1 do in these assays?
Cav32 inh: -3*

What do the screens show for `Cc1ccc2[nH]c(=O)c(CN(Cc3ccco3)S(=O)(=O)c3c(C)ccc4nsnc34)cc2c1`?
CYP2C19 act: 0.9; CYP2C19 inhib: 10; PTK2B oligo ant: 1; CYP2C9 inhib: 14; Cav32 inh: 0.22; CYP2C9 act: 0.9

Results for COc1ccc(CCNC(=O)Cn2nnc(-c3ccccc3F)n2)cc1OC ?
CYP2C19 act: 0.8; CYP2C19 inhib: 21; PTK2B oligo ant: 0.88; CYP2C9 inhib: 65*; Cav32 inh: 1.1; CYP2C9 act: 0.4

What do the screens show for `COc1ccc(Nc2nnc(SCc3cc([N+](=O)[O-])cc4c3OCOC4)s2)cc1`?
CYP2C19 act: 0.6; CYP2C19 inhib: 37; PTK2B oligo ant: -0.2; CYP2C9 inhib: 94*; Cav32 inh: -0.057; CYP2C9 act: 0.1
